Assay results as given in the antibiotic and cytotoxicity screens of Wong et al. (2023).
The campaign covered roughly 39,000 compounds. About 3,300 (8.5%) were called active. This excerpt belongs to a sample that is enriched for actives.

What follows are molecules tested on HepG2 (assay: cytotoxicity call (relative viability < 0.9)). Details: 10 µM.
For CC(=O)O[C@@H]1[C@H](OC(C)=O)N(C(C)=O)C(=O)N1C(C)=O, the cytotoxicity call was “inactive”. For O=C(NC(=O)N1CCOCC1)c1ccc(S(=O)(=O)N2CCOCC2)cc1, the cytotoxicity call was “inactive”. For CCNC(=O)c1sc(C)nc1N, the cytotoxicity call was “active”. C[C@@H]1CN([C@@H](C)CO)C(=O)c2cc(NC(=O)CCC(F)(F)F)ccc2O[C@@H](C)CCCCO[C@H]1CN(C)Cc1ccncc1 was tested, and the cytotoxicity call was “inactive”. O=c1[nH]nc(N2CCOCC2)c(=O)[nH]1 was tested, and the cytotoxicity call was “inactive”. With C[C@@H]1CCCCO[C@H](CN(C)C(=O)Nc2ccc3c(c2)OCO3)[C@H](C)CN([C@@H](C)CO)C(=O)c2cc(NC(=O)NC3CCCCC3)ccc2O1 the cytotoxicity call was “inactive”. For COCCNC(=O)C[C@@H]1CC[C@@H]2[C@H](COc3ccc(NC(=O)Nc4cccc(F)c4)cc3C(=O)N2C)O1, the cytotoxicity call was “inactive”. With C[C@@H]1CN([C@H](C)CO)C(=O)CCCn2cc(nn2)CO[C@@H]1CN(C)S(=O)(=O)c1ccccc1C#N the cytotoxicity call was “inactive”. With Cc1noc(C)c1NC(=O)N(C)C[C@@H]1Oc2ccc(NS(=O)(=O)c3ccccc3)cc2CC(=O)N([C@H](C)CO)C[C@@H]1C the cytotoxicity call was “inactive”. For C[C@@H]1CCCCO[C@H](CN(C)S(=O)(=O)c2ccc(Cl)cc2)[C@@H](C)CN([C@@H](C)CO)C(=O)c2cc(NS(=O)(=O)c3ccccc3)ccc2O1, the cytotoxicity call was “inactive”. In the case of C[C@@H]1CN([C@H](C)CO)C(=O)CCCn2cc(nn2)CO[C@@H]1CN(C)C(=O)Nc1ccc(N2CCCCC2)cc1, the cytotoxicity call was “inactive”. With CCC(=O)N[C@@H]1C=C[C@H](CC(=O)OC)O[C@@H]1CO the cytotoxicity call was “inactive”. C[C@@H]1CN([C@H](C)CO)C(=O)Cc2cc(NC(=O)CCCCCC(=O)Nc3ccccc3N)ccc2O[C@H]1CN(C)Cc1ccccc1 was tested, and the cytotoxicity call was “inactive”. C[C@H]1CN([C@@H](C)CO)C(=O)Cc2cc(NC(=O)Nc3ccc(C(F)(F)F)cc3)ccc2O[C@@H]1CN(C)S(=O)(=O)c1ccc(Cl)cc1 was tested, and the cytotoxicity call was “active”. In the case of COc1ccc(NC(=O)N(C)C[C@@H]2Oc3ncc(C#CC(C)C)cc3C(=O)N([C@@H](C)CO)C[C@@H]2C)cc1, the cytotoxicity call was “inactive”. With C[C@@H]1CN([C@@H](C)CO)C(=O)c2cc(NS(=O)(=O)c3cccs3)ccc2O[C@@H](C)CCCCO[C@@H]1CN(C)C(=O)NC1CCCCC1 the cytotoxicity call was “inactive”. In the case of Cc1noc(C)c1NC(=O)N[C@@H]1CC[C@H](CC(=O)NCCCN(C)C)O[C@H]1CO, the cytotoxicity call was “inactive”. Cc1cccc(OC[C@H](O)Cn2c(N3CCN(C)CC3)nc3c2c(=O)n(C)c(=O)n3C)c1 was tested, and the cytotoxicity call was “inactive”. With CO[C@H]1CN(C)C(=O)c2ccc(NC(=O)Nc3ccc(Cl)cc3)cc2OC[C@@H](C)N(C(=O)Nc2c(C)noc2C)C[C@@H]1C the cytotoxicity call was “inactive”. With CC1CCC2(OC1)OC1CC3C4CCC5CC(O)CCC5(C)C4CC(=O)C3(C)C1C2C (configuration not stated) the cytotoxicity call was “inactive”. With COc1ccc(S(=O)(=O)N(C)C[C@@H]2Oc3ccc(NS(=O)(=O)c4cn(C)cn4)cc3CC(=O)N([C@@H](C)CO)C[C@@H]2C)cc1 the cytotoxicity call was “inactive”. For C[C@H](CO)N1C[C@H](C)[C@@H](CN(C)C(=O)Nc2ccc3c(c2)OCO3)Oc2ncc(-c3ccncc3)cc2C1=O, the cytotoxicity call was “inactive”. With C[C@]12C[C@@H]3C[C@](C)(C1)C[C@@](N)(C3)C2 the cytotoxicity call was “inactive”. For C[C@H](O)C#Cc1cnc2c(c1)C(=O)N([C@H](C)CO)C[C@@H](C)[C@H](CN(C)Cc1cncnc1)O2, the cytotoxicity call was “inactive”. In the case of CN(C)CCCNC(=O)C[C@@H]1CC[C@@H]2[C@@H](COc3ccc(NS(C)(=O)=O)cc3C(=O)N2C)O1, the cytotoxicity call was “inactive”. With O=C(C[C@@H]1C=C[C@H](NC(=O)C2CC2)[C@@H](CO)O1)NCCCN1CCOCC1 the cytotoxicity call was “inactive”. With C[C@H]1CN([C@@H](C)CO)C(=O)c2cc(NS(=O)(=O)c3ccc(Cl)cc3)ccc2O[C@@H]1CN(C)Cc1ccc(Cl)c(Cl)c1 the cytotoxicity call was “active”. In the case of COc1ccccc1C#Cc1ccc2c(c1)O[C@H](CN(C)Cc1cccnc1)[C@@H](C)CN([C@@H](C)CO)S2(=O)=O, the cytotoxicity call was “inactive”. O=C(O)CN(CCN(CC(=O)O)CC(=O)O)CC(=O)O.[Na+].[Na+] was tested, and the cytotoxicity call was “inactive”. In the case of Cc1ccc(S(=O)(=O)Nc2ccc3c(c2)CC(=O)N([C@H](C)CO)C[C@@H](C)[C@H](CN(C)S(=O)(=O)c2cn(C)cn2)O3)cc1, the cytotoxicity call was “inactive”. For COc1ccc(S(=O)(=O)N(C)C[C@H]2Oc3ccc(NC(=O)Nc4cccc5ccccc45)cc3C(=O)N([C@H](C)CO)C[C@H]2C)cc1, the cytotoxicity call was “inactive”. COc1ccccc1CNC(=O)C[C@H]1C[C@@H]2c3cc(NS(=O)(=O)c4ccc(F)cc4)ccc3O[C@@H]2[C@@H](CO)O1 was tested, and the cytotoxicity call was “inactive”. With Cc1ccc(S(=O)(=O)N2C[C@@H](O)COC[C@@H]3O[C@@H](CC(=O)N[C@@H]4CCN(Cc5ccccc5)C4)CC[C@H]32)cc1 the cytotoxicity call was “inactive”. Cc1ccc(S(=O)(=O)N(C)C[C@@H]2OCCCC[C@@H](C)Oc3ccc(NC(=O)NC4CCCCC4)cc3C(=O)N([C@H](C)CO)C[C@H]2C)cc1 was tested, and the cytotoxicity call was “active”. For C[C@@H]1CCCCO[C@@H](CN(C)C(=O)Nc2ccc(C(F)(F)F)cc2)[C@H](C)CN([C@H](C)CO)C(=O)c2cc(NS(=O)(=O)c3ccc(Cl)cc3)ccc2O1, the cytotoxicity call was “inactive”. For Cc1ccc(S(=O)(=O)Nc2ccc3c(c2)C(=O)N([C@H](C)CO)C[C@@H](C)[C@H](CN(C)Cc2ccc(C(F)(F)F)cc2)O3)cc1, the cytotoxicity call was “active”. C[C@H](CO)N1C[C@H](C)[C@@H](CN(C)Cc2ccc(-c3ccccc3)cc2)Oc2c(NC(=O)C3CC3)cccc2C1=O was tested, and the cytotoxicity call was “inactive”. With C[C@@H]1CN([C@@H](C)CO)C(=O)c2cc(NS(=O)(=O)c3ccc(Cl)cc3)ccc2O[C@H]1CN(C)Cc1ccc(C(F)(F)F)cc1 the cytotoxicity call was “inactive”. For C[C@@H]1CN([C@@H](C)CO)C(=O)Cc2cc(NC(=O)Nc3ccc4c(c3)OCO4)ccc2O[C@@H]1CN(C)Cc1ccc(C(=O)Nc2ccccc2N)cc1, the cytotoxicity call was “active”. With O=C(C[C@H]1C=C[C@@H](NC(=O)C2CC2)[C@@H](CO)O1)NCCCN1CCOCC1 the cytotoxicity call was “inactive”. With O=c1c(O)c(O)cc2cccc(O)c(O)c1-2 the cytotoxicity call was “active”. In the case of O=C(O)c1cn(-c2ccccc2)nn1, the cytotoxicity call was “inactive”. For NCCSC12CC3CC(CC(C3)C1)C2, the cytotoxicity call was “inactive”. With C[C@@H]1CN([C@H](C)CO)S(=O)(=O)c2ccc(C#CCN(C)C)cc2O[C@H]1CN(C)C(=O)c1ccccc1F the cytotoxicity call was “inactive”. C=C(NC(=O)C(=C)NC(=O)c1csc(C2=N[C@H]3c4csc(n4)[C@H]4NC(=O)c5csc(n5)[C@H](C(C)(O)[C@@H](C)O)NC(=O)[C@H]5CSC(=N5)C(=CC)NC(=O)[C@H]([C@@H](C)O)NC(=O)c5csc(n5)[C@]3(CC2)NC(=O)[C@H](C)NC(=O)C(=C)NC(=O)[C@H](C)NC(=O)[C@H]([C@H](C)CC)N[C@@H]2C=Cc3c([C@H](C)O)cc(nc3[C@H]2O)C(=O)O[C@@H]4C)n1)C(N)=O (some centres not stated) was tested, and the cytotoxicity call was “active”. In the case of C[C@@H]1CCCCO[C@@H](CN(C)Cc2ccc(Cl)c(Cl)c2)[C@H](C)CN([C@H](C)CO)C(=O)c2cc(NC(=O)Nc3cccc4ccccc34)ccc2O1, the cytotoxicity call was “inactive”. With COc1ccc(S(=O)(=O)Nc2ccc3c(c2)C(=O)N([C@@H](C)CO)C[C@@H](C)[C@H](CN(C)Cc2ccc(Cl)c(Cl)c2)OCCCC[C@@H](C)O3)cc1 the cytotoxicity call was “active”. With NC(=O)C1CCN(C(=O)c2ccco2)CC1 the cytotoxicity call was “inactive”. For COCC#Cc1ccc2c(c1)O[C@H](CN(C)S(=O)(=O)c1ccc(C)cc1)[C@@H](C)CN([C@H](C)CO)S2(=O)=O, the cytotoxicity call was “inactive”. For CC(C)(C)c1nc(-c2cccc(NS(=O)(=O)c3c(F)cccc3F)c2F)c(-c2ccnc(N)n2)s1, the cytotoxicity call was “inactive”. In the case of COc1cccc(S(=O)(=O)N2C[C@H](O)COC[C@H]3O[C@@H](CC(=O)NCCCN4CCOCC4)CC[C@@H]32)c1, the cytotoxicity call was “inactive”. In the case of Cc1cccc(Oc2ccc(NC(=O)C3CCC(C)CC3)cc2)c1 (configuration not stated), the cytotoxicity call was “inactive”. Cc1noc(C)c1NC(=O)Nc1ccc2c(c1)CC(=O)N([C@H](C)CO)C[C@@H](C)[C@@H](CN(C)CC1CC1)O2 was tested, and the cytotoxicity call was “inactive”. With CCCCOC(=O)c1ccc(O)cc1 the cytotoxicity call was “inactive”. For CO[C@H]1CN(C)C(=O)c2ccc(NS(=O)(=O)CC(F)(F)F)cc2OC[C@H](C)N(C(=O)NC(C)C)C[C@@H]1C, the cytotoxicity call was “inactive”. COc1ccccc1C(=O)Nc1ccc2c(c1)C(=O)N(C)[C@H]1CC[C@@H](CC(=O)NCCc3ccncc3)O[C@@H]1CO2 was tested, and the cytotoxicity call was “inactive”. In the case of CN(C)C(=O)C[C@H]1CC[C@H](NC(=O)C2CCOCC2)[C@H](CO)O1, the cytotoxicity call was “inactive”. For CO[C@@]12[C@@H]3N[C@@H]3CN1C1=C(C(=O)C(N)=C(C)C1=O)[C@@H]2COC(N)=O, the cytotoxicity call was “active”. C/C=C1\NC(=O)[C@H]2CSSCC/C=C/[C@H](CC(=O)N[C@H](C(C)C)C(=O)N2)OC(=O)[C@H](C(C)C)NC1=O was tested, and the cytotoxicity call was “active”. With C[C@H]1CCCCO[C@H](CN(C)CC2CCCCC2)[C@@H](C)CN([C@@H](C)CO)C(=O)c2cc(NC(=O)Nc3ccc(F)cc3)ccc2O1 the cytotoxicity call was “active”. With C[C@H](CO)N1C[C@H](C)[C@H](CN(C)C(=O)Nc2ccccc2C(F)(F)F)OCc2cn(nn2)CCCC1=O the cytotoxicity call was “inactive”. In the case of C[C@@H]1CN([C@H](C)CO)C(=O)c2cccc(NS(=O)(=O)c3cn(C)cn3)c2O[C@@H]1CN(C)C(=O)Nc1ccc(F)cc1, the cytotoxicity call was “inactive”. For Cc1ccc(S(=O)(=O)Nc2ccc3c(c2)C(=O)N([C@@H](C)CO)C[C@@H](C)[C@@H](CN(C)Cc2ccc(C(F)(F)F)cc2)OCCCC[C@H](C)O3)cc1, the cytotoxicity call was “inactive”. COc1ccc(S(=O)(=O)Nc2ccc3c(c2)C(=O)N([C@H](C)CO)C[C@H](C)[C@H](CN(C)C(=O)CCC(F)(F)F)OCCCC[C@H](C)O3)cc1 was tested, and the cytotoxicity call was “inactive”. For Cc1[nH]c(=O)[nH]c(=O)c1/C=C/C(=O)O, the cytotoxicity call was “inactive”. Cc1ccc(S(=O)(=O)Nc2ccc3c(c2)C(=O)N([C@H](C)CO)C[C@@H](C)[C@H](CN(C)S(=O)(=O)c2ccc(F)cc2)OCCCC[C@@H](C)O3)cc1 was tested, and the cytotoxicity call was “inactive”. CCOc1ccccc1C(N)=O was tested, and the cytotoxicity call was “inactive”. With CC(C)[Si]1(C(C)C)OCc2cc(-c3ccc(-c4ccc(Cl)c(Cl)c4)o3)nc(-c3ccc(Oc4ccccc4)cc3)c21 the cytotoxicity call was “inactive”. With C[C@@H]1CN([C@H](C)CO)C(=O)c2cc(NC(=O)c3ccccc3)ccc2O[C@@H](C)CCCCO[C@H]1CN(C)Cc1ccccc1 the cytotoxicity call was “active”. For C[C@H]1CN([C@@H](C)CO)S(=O)(=O)c2ccc(Br)cc2O[C@H]1CN(C)C(=O)Cc1ccccc1, the cytotoxicity call was “active”. Cc1noc(C)c1NC(=O)Nc1cccc2c1O[C@H](CN(C)C(=O)NC(C)C)[C@@H](C)CN([C@@H](C)CO)C2=O was tested, and the cytotoxicity call was “inactive”. With CC(=O)n1cc([C@@H]2C=C(C(=O)NCc3ccccc3)O[C@H](OCc3ccc(CO)cc3)C2)c2ccccc21 the cytotoxicity call was “inactive”.
